Among the test systems are SK-MEL-2 melanoma; EKVX NSCLC; SN12C renal; UO-31 renal; TK-10 renal; ACHN renal; CAKI-1 renal; A498 renal; MOLT-4 leukemia; SR leukemia; RPMI-8226 leukemia; OVCAR-8 ovarian; OVCAR-5 ovarian; OVCAR-4 ovarian; SK-OV-3 ovarian; IGROV1 ovarian; OVCAR-3 ovarian; HS 578T breast; NCI/ADR-RES ovarian.
Holding throughout (assay): NCI-60 one-dose screen, 48 h (100 = growth as untreated, 0 = no growth, -100 = all killed)
What all share (details): 10 µM unless noted

About 83,000 compounds went through this panel and 20% of them were active in at least one assay; those are over-represented in the sample as a whole.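 Interpretation: 100, growth as untreated; towards 0, rising growth inhibition; 0, no net growth; 0 to -100, cell death. Compounds scoring below 10 were considered active.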 Unmarked numbers belong to inactive results. Calls of active or inactive are those of the source.

Take `N/C(=N\c1nc2ccccc2s1)NC(=O)Nc1cccc(Cl)c1`: the growth in the test with SK-MEL-2 melanoma is 28.9%; in the test with EKVX NSCLC it was 49.7%; in the test with SN12C renal, 40.9%; with UO-31 renal, 46.8%; in the test with TK-10 renal it was 69.2%; in the test on ACHN renal, 44.7%. Also, the growth with CAKI-1 renal was 23.9%; in the test on A498 renal, 10.7%; with MOLT-4 leukemia, 31.1%; in the test on SR leukemia, 14.8%; with RPMI-8226 leukemia it was 41.6%; in the test on OVCAR-8 ovarian, 47.7%. Further, the growth is 67.5% with OVCAR-5 ovarian; 62.3% with OVCAR-4 ovarian; 41.9% with SK-OV-3 ovarian; 35.5% in the test with IGROV1 ovarian; 15.8% in the test with OVCAR-3 ovarian; 17.5% in the test with HS 578T breast. In the test on NCI/ADR-RES ovarian, the growth was 11.8%.
Turning to `O=Cc1c[nH]c2ccc(-c3csc4ccccc34)cc12`, the growth in the test with SK-MEL-2 melanoma was 110%; with EKVX NSCLC, 55.9%; in the test with SN12C renal it was 75.2%; in the test with UO-31 renal, 42.9%; in the test on TK-10 renal it was 60.6%; with ACHN renal, 63.7%. Further, the growth with CAKI-1 renal was 39.7%; in the test on A498 renal, 43.5%; in the test on MOLT-4 leukemia, 15.7%; in the test with SR leukemia, 6.86% (active); in the test on RPMI-8226 leukemia it was 27.8%; with OVCAR-8 ovarian, 27.6%. The growth is 86.3% in the test on OVCAR-5 ovarian; 94.2% in the test on OVCAR-4 ovarian; 49.4% in the test with SK-OV-3 ovarian; 20.5% in the test on IGROV1 ovarian; 23.8% with OVCAR-3 ovarian; 40.4% with HS 578T breast. Further, the growth with NCI/ADR-RES ovarian is 12.3%.
For `NNC(=O)c1nc(N)n(-c2ccc(S(N)(=O)=O)cc2)n1`, the growth with SK-MEL-2 melanoma was 107%; in the test with EKVX NSCLC, 98.2%; in the test on SN12C renal it was 97.6%; in the test with UO-31 renal, 76.2%; with TK-10 renal, 104%; in the test with ACHN renal it was 100%. For the same molecule, the growth was 88% with CAKI-1 renal; 103% in the test on A498 renal; 105% with MOLT-4 leukemia; 88.5% in the test on SR leukemia; 91.4% in the test on RPMI-8226 leukemia; 96.2% in the test on OVCAR-8 ovarian. The growth in the test with OVCAR-5 ovarian was 101%; with OVCAR-4 ovarian, 100%; in the test on SK-OV-3 ovarian it was 94.7%; with IGROV1 ovarian, 103%; in the test with OVCAR-3 ovarian, 89.2%; in the test with HS 578T breast it was 94.5%. For the same molecule, the growth in the test with NCI/ADR-RES ovarian was 100%.
On to `Cc1ccc2nc(NC(=O)CSc3nc(-c4ccccc4)c(C#N)c(=O)n3Cc3ccccc3)sc2c1`, for which the growth in the test on SK-MEL-2 melanoma is 85.7%; with EKVX NSCLC, 90.2%; in the test on SN12C renal it was 92%; with UO-31 renal, 67.4%; in the test with TK-10 renal, 119%; with ACHN renal it was 92.6%. Also, the growth in the test on CAKI-1 renal was 69%; in the test on A498 renal, 85.7%; in the test with MOLT-4 leukemia it was 93.8%; in the test with SR leukemia, 44.5%; in the test with RPMI-8226 leukemia, 67.8%; in the test on OVCAR-8 ovarian, 93%. Also, the growth was 108% in the test with OVCAR-5 ovarian; 92.8% in the test on OVCAR-4 ovarian; 82.1% in the test on SK-OV-3 ovarian; 78% in the test on IGROV1 ovarian; 78.2% in the test with HS 578T breast; 92.2% in the test on NCI/ADR-RES ovarian.
Turning to `C=C(C)[C@@H]1CC[C@]2(C(=O)NC3CCCCC3)CC[C@]3(C)[C@H](CC[C@@H]4[C@@]5(C)CCC(=O)C(C)(C)[C@@H]5CC[C@]43C)[C@@H]12`, the growth in the test with SK-MEL-2 melanoma was 95%; in the test on EKVX NSCLC, 93.9%; in the test with SN12C renal, 86%; in the test with UO-31 renal, 76.1%; in the test on TK-10 renal it was 95.2%; in the test on ACHN renal, 99.8%. Further, the growth in the test on CAKI-1 renal was 76.6%; with A498 renal, 83.3%; with MOLT-4 leukemia, 88%; in the test on SR leukemia, 115%; in the test with RPMI-8226 leukemia, 83.1%; in the test on OVCAR-8 ovarian it was 94.6%. For the same molecule, the growth in the test with OVCAR-5 ovarian was 96.5%; in the test with OVCAR-4 ovarian, 82.1%; in the test with SK-OV-3 ovarian it was 97.1%; in the test on IGROV1 ovarian, 101%; with OVCAR-3 ovarian it was 96.7%; in the test with HS 578T breast it was 89.5%. Also, in the test with NCI/ADR-RES ovarian, the growth is 104%.
For `COc1cc(-c2n/c(=C\c3c(O)[nH]c4ccc(Cl)cc34)cc3c2=Nc2ccccc2-3)cc(OC)c1OC`, the growth in the test with SK-MEL-2 melanoma is 36%; with EKVX NSCLC, 38.6%; in the test on SN12C renal it was -27.5% (active); in the test on UO-31 renal, -54.3% (active); with TK-10 renal, -7.12% (active); with ACHN renal, -44.8% (active). For the same molecule, the growth in the test with CAKI-1 renal is 13.2%; in the test on A498 renal, 52.4%; in the test on MOLT-4 leukemia, 10.2%; with SR leukemia, 0.372% (active); with RPMI-8226 leukemia, 15.5%; in the test with OVCAR-8 ovarian, 3.95% (active). Further, the growth in the test with OVCAR-5 ovarian was 88.6%; in the test on OVCAR-4 ovarian, -41.8% (active); with SK-OV-3 ovarian, -14.2% (active); in the test on IGROV1 ovarian it was -18.3% (active); in the test on OVCAR-3 ovarian it was -57.4% (active); with HS 578T breast, 20.9%. In addition, the growth in the test with NCI/ADR-RES ovarian is 15.1%.
Take `N#Cc1c(-c2ccccc2)cc(-c2ccc(Nc3nc(Nc4ccc(F)cc4)nc(Nc4ccc(F)cc4)n3)cc2)nc1N`: the growth was 79.7% in the test on SK-MEL-2 melanoma; 88.9% with EKVX NSCLC; 90.3% in the test on SN12C renal; 90.4% with UO-31 renal; 94% in the test on TK-10 renal; 107% in the test on ACHN renal. The growth with CAKI-1 renal is 99.8%; in the test with A498 renal it was 91.7%; with MOLT-4 leukemia it was 17.3%; in the test with SR leukemia it was 0.591% (active); in the test with RPMI-8226 leukemia, 14.9%; with OVCAR-8 ovarian, 97.2%. Further, the growth is 70.9% in the test on OVCAR-5 ovarian; 108% with OVCAR-4 ovarian; 100% in the test on SK-OV-3 ovarian; 95.5% in the test on IGROV1 ovarian; 87.8% in the test on HS 578T breast; 76.1% in the test with NCI/ADR-RES ovarian.
For the molecule `C=C(C)[C@@H]1CC[C@]2(C(=O)NC3CCCCC3)CC[C@]3(C)[C@H](CC[C@@H]4[C@@]5(C)CCCNC(C)(C)[C@@H]5CC[C@]43C)[C@@H]12`, the growth was 35% with SK-MEL-2 melanoma; 77.6% with EKVX NSCLC; 61.6% with SN12C renal; 61.5% with UO-31 renal; 86.5% in the test on TK-10 renal; 51% in the test with ACHN renal. In addition, the growth in the test on CAKI-1 renal was 26.4%; in the test with A498 renal it was 68.7%; in the test with MOLT-4 leukemia, -2.14% (active); with SR leukemia it was -22.5% (active); in the test on RPMI-8226 leukemia, -32.5% (active); with OVCAR-8 ovarian it was -16.7% (active). The growth in the test on OVCAR-5 ovarian was 82.8%; with OVCAR-4 ovarian, 44.6%; in the test on SK-OV-3 ovarian it was 95.8%; in the test on IGROV1 ovarian, 55.1%; in the test with OVCAR-3 ovarian, 64.8%; in the test on HS 578T breast, 78.8%. Further, the growth with NCI/ADR-RES ovarian is 57.7%.
Regarding `CC1(C)OC2C(CO[Si](C)(C)C(C)(C)C)OC(n3c(I)c(C#C[Si](C)(C)C)c(=O)[nH]c3=O)C2O1` (stereo unspecified), the growth with SK-MEL-2 melanoma was 82.1%; with EKVX NSCLC, 109%; with SN12C renal it was 85.7%; in the test on UO-31 renal, 86.6%; in the test with TK-10 renal it was 109%; in the test on ACHN renal, 107%. Moreover, the growth was -8.73% (active) in the test on CAKI-1 renal; 102% in the test on A498 renal; 13.4% in the test with MOLT-4 leukemia; 63.6% with SR leukemia; -12.2% (active) in the test on RPMI-8226 leukemia; 88.6% in the test with OVCAR-8 ovarian. In addition, the growth with OVCAR-5 ovarian is 92.6%; in the test on OVCAR-4 ovarian, -68.4% (active); in the test with SK-OV-3 ovarian, 111%; in the test on IGROV1 ovarian, 96.7%; in the test on OVCAR-3 ovarian, -41.1% (active); in the test with HS 578T breast, 3.19% (active). Besides, the growth in the test on NCI/ADR-RES ovarian was 82.7%.
Take `Cn1c(-c2c(N)n(Cc3ccc(C(F)(F)F)cc3)c3nc(C#N)c(C#N)nc23)nc2ccccc21`: the growth with SK-MEL-2 melanoma was 15.4%; in the test on EKVX NSCLC it was 1.13% (active); in the test on SN12C renal, 14.4%; in the test on UO-31 renal, -23% (active); in the test on TK-10 renal, -12.9% (active); with ACHN renal, 3.12% (active). The growth in the test on CAKI-1 renal is 9.68% (active); in the test on A498 renal, -6.26% (active); with MOLT-4 leukemia, -16.8% (active); with SR leukemia, -35.5% (active); in the test with RPMI-8226 leukemia, -42.3% (active); in the test on OVCAR-8 ovarian, 7.05% (active). The growth was 30% with OVCAR-5 ovarian; 22.6% with OVCAR-4 ovarian; -4.02% (active) in the test with SK-OV-3 ovarian; 16.9% in the test with IGROV1 ovarian; -8.62% (active) with OVCAR-3 ovarian; 12.4% in the test with HS 578T breast. In addition, in the test on NCI/ADR-RES ovarian, the growth is 6.65% (active).
As to `Fc1c[c-]c(-c2ccccn2)c(F)c1.[CH3-].[Pt+2].c1ccc(P(C[PH+](c2ccccc2)c2ccccc2)c2ccccc2)cc1`, the growth with SK-MEL-2 melanoma is -39% (active); with EKVX NSCLC, -12% (active); in the test on SN12C renal, -32.2% (active); in the test on UO-31 renal it was -98.2% (active); in the test with TK-10 renal, -30.5% (active); in the test with ACHN renal, -100% (active). Besides, the growth is -73.8% (active) in the test on CAKI-1 renal; -79.3% (active) in the test on A498 renal; 0% (active) in the test on MOLT-4 leukemia; 1.65% (active) in the test with SR leukemia; -13.2% (active) in the test on RPMI-8226 leukemia; 7.36% (active) in the test on OVCAR-8 ovarian. The growth in the test on OVCAR-5 ovarian is -34.5% (active); in the test on OVCAR-4 ovarian, -19.3% (active); in the test on SK-OV-3 ovarian it was 9.11% (active); with IGROV1 ovarian it was -22.2% (active); with OVCAR-3 ovarian, -74.9% (active); in the test on HS 578T breast it was -5.48% (active). In addition, the growth in the test on NCI/ADR-RES ovarian was 49.8%.
Take `O=C(/C=C/c1ccco1)c1ccc(Nc2nc(Nc3ccc(F)cc3)nc(Nc3ccc(Cl)cc3)n2)cc1`: the growth with SK-MEL-2 melanoma was 59.4%; with EKVX NSCLC, 75.5%; in the test on SN12C renal, 81.1%; in the test with UO-31 renal, 85.3%; with TK-10 renal, 84%; in the test with ACHN renal it was 89.1%. In addition, the growth is 80% with CAKI-1 renal; 30.8% in the test with A498 renal; -99.1% (active) in the test with MOLT-4 leukemia; 0.269% (active) with SR leukemia; 23.6% in the test on RPMI-8226 leukemia; 87.9% with OVCAR-8 ovarian. Besides, the growth in the test with OVCAR-5 ovarian is 64.9%; in the test on OVCAR-4 ovarian, 78.4%; in the test on SK-OV-3 ovarian, 95.4%; with IGROV1 ovarian it was 61.7%; in the test with OVCAR-3 ovarian it was 75%; in the test on HS 578T breast it was 81.5%. The growth in the test on NCI/ADR-RES ovarian was 67.3%.

The values above are taken from PubChem BioAssay (NCI).
